Hit rate of the full screen: of about 65,000 compounds, about 2,100 (3.2%) showed an effect of 50% or more. The median lay at about -52%. Shown is part of a subset that was picked to be rich in strong results.

This assay deals with Plasmodium falciparum. Nature of the assay: Screen against P. falciparum Asexual Blood Stage (ABS), at 5uM. In kind it is functional, Dd2. Conditions: tested at 5 uM.
For `CC(C)(C(=O)NCC(N)=O)c1ccccc1F`, the INHIBITION is -60.2%. To `CN(C)C(C(=O)NCc1cc(C(C)(C)C)n[nH]1)c1ccc(F)cc1` (configuration not stated) belongs -1.64%; to `CCCN1CCC(c2nc3ccc(-c4cccc(OC)c4)cn3n2)CC1`, -23.2%; to `CCOc1ccc(CNC(=O)N(C)CC(C)(C)O)cc1C`, -65.1%. With `COc1ccc(C(C)NCc2ccc(OC)c(OC)c2OC)cc1F` (configuration not stated) the figure was 36%; with `O=C1NCCCC12CCN(Cc1ccc(SC3CCCCC3)o1)C2` (configuration not stated), 56.4%. To `Cn1cc(C(=O)NCCc2ccc(OC3CCCC3)cc2)ccc1=O` belongs -53.4%.

Take `COc1cc(-c2ccc(F)c3c2OC(CN)C3)cc(OC)c1OC` (configuration not stated): the INHIBITION is -12.8%. On to `O=C(c1cocn1)N1C[C@@H]2CN(Cc3ccco3)CCO[C@@H]2C1`, for which the INHIBITION is -6.8%. With `CSC1=Nc2c(cnn2-c2ccc(C)cc2)C2=NCCCN12` the figure was 53.5%; with `Cc1csc(NC(=O)c2cnc(C3CCCN(C)C3)cn2)n1` (configuration not stated), -212%. To `Cc1cnn(CC2CN(CC(=O)Nc3cccnc3)CCO2)c1` (configuration not stated) belongs -66%; to `c1cnc(N2CCCC(c3cncc(-n4ccnc4)n3)C2)nc1` (configuration not stated), -20.6%. With `Cn1cnnc1C1CCCN(C(=O)NCCCn2cccn2)C1` (configuration not stated) the figure was -205%; with `COCc1nn(C)c2c1CN(Cc1cnn(C)c1)CC2`, -6.19%.

Consider `COc1ccc(C(C)Nc2cnn(C)c(=O)c2Cl)cc1OC` (configuration not stated), for which the INHIBITION is -40.4%.

For `Cn1cccc1CN1CCc2ncnc(-c3cccnc3)c2CC1`, the INHIBITION is 0.898%.

In the case of `CCc1ncc2c(n1)CN(CC(=O)Nc1ccc(Cl)cn1)CC2`, the INHIBITION is 59.4%. Turning to `O=C(CSCCN1CCOCC1)N1CCc2ccccc2C1`, the INHIBITION is given as -92.5%. To `COc1ccc(C[C@H]2CN(C3CCOCC3)CC[C@H]2OCC2CC2)cc1` belongs 68.4%. To `CN(C)C1(CNC(=O)CC=Cc2ccc(F)cc2)CCOCC1` belongs 57.5%.

With `CC(Cn1cccn1)NC(=O)N1CCN(Cc2ccsc2)CC1` (configuration not stated), the INHIBITION is reported as -55.3%. To `Cc1nnc(N2CC[C@H](OCC3CC3)[C@@H](Cc3ccccc3)C2)s1` belongs -3.27%; to `CCc1ccc2nc(C)cc(C(=O)N[C@@H]3CCCNC3)c2c1`, 64.5%; to `COc1cccc(CC2CCCN2CCCO)c1` (configuration not stated), -8.85%.

Take `Cc1nn(CC(C)C)c(N(C)C)c1CNCc1cccc2c1OCO2`: the INHIBITION is 29.4%. As for `COCCN(C(=O)c1ccccn1)c1nc2c(s1)CCc1c-2cnn1C`, the INHIBITION is 6.99%. With `O=C(CCn1cccn1)N1CC[C@@H](c2ccc3ccccc3c2)[C@H](O)C1` the figure was 15.7%; with `CN(C)C1CC2(CCN(C(=O)C3(C#N)CC3)CC2)c2ccccc21` (configuration not stated), -28.5%; with `CC(C)NC(=O)C1(CC2CC(c3ccc(F)cc3)=NO2)CCNCC1` (configuration not stated), -90.4%. To `COCCC1CN(c2nc(-c3ccccc3)nc3c2CCNC3)CCO1` (configuration not stated) belongs -21.7%; to `Cc1nc(N2CCCC2)nc2c1CN(C(=O)N(C)C)CC2`, -67.8%; to `CCN1CCO[C@@H]2CN(C(=O)c3ccc4[nH]ccc4c3)CC[C@@H]2C1`, -49.2%. To `Cc1ccc(-c2noc(CN3CCc4cncnc4C3)n2)cc1` belongs 59.7%; to `C[C@@H](CO)NC(=O)c1ccc2nc(NS(C)(=O)=O)sc2c1`, -104%; to `CN(C)C1Cc2ccccc2N(S(=O)(=O)c2ccccc2C#N)C1` (configuration not stated), 56.6%. Take `Cc1noc(C2CCN(C(=O)c3ccc(N(C)C)nc3)CC2)n1`: the INHIBITION was -27%. To `COC(=O)C(c1cc(F)ccc1F)N(C)C(=O)c1cnc(C)cn1` (configuration not stated) belongs -85.1%.

As to `Cc1ccc(NC2(C(=O)N3CCn4cncc4C3)CCCCC2)cc1C`, the INHIBITION was 64.5%. To `CCOCCOC(C)C(=O)NCc1cn2cc(Cl)ccc2n1` (configuration not stated) belongs -73.4%; to `CCN1CCCC(O)(c2nc(C)c(CCOc3ccccc3Cl)s2)CC1` (configuration not stated), 21%; to `O=C(c1c[nH]nn1)N1CCCC1C1CCCCC1` (configuration not stated), 51%.

As to `Cc1cccc(C2CCCCCN2Cc2cn(C)nc2C)c1` (configuration not stated), the INHIBITION stood at 35.4%. For the compound `COCCN(Cc1sccc1C)C(=O)COc1ccccc1O`, the INHIBITION is given as -65.9%. On to `CC(=O)N1CCC(Oc2ccc(Cl)cc2C(=O)N2CCCO2)CC1`, for which the INHIBITION is recorded as -31%. To `CC(=O)NC1CCCN(Cc2csc(-c3ncccn3)n2)C1` (configuration not stated) belongs -89.8%; to `Brc1ccc(-c2nnc(CN(Cc3cccs3)CC3CCCO3)o2)s1` (configuration not stated), -45.2%; to `O=C1CC2(CCNCC2)C(=O)N1Cc1ccc(F)cc1`, -53.4%. With `O=C(CCN1C(=O)CCC1=O)Nc1ccc(OCC(F)(F)F)nc1` the figure was -54.8%; with `CC(C)CO[C@H]1CN(S(=O)(=O)c2cn(C)cn2)[C@@H]2CCCO[C@H]12`, -26.7%. With `CCCN1C[C@@H]2CC[C@H]1CN(Cc1ccc(-n3cccn3)cc1)C2` the figure was 30.8%.

Turning to `Cc1cccc(C(CNC(=O)NCc2cc[nH]n2)N2CCOCC2)c1` (configuration not stated), the INHIBITION is 53%.

As to `COCCO[C@H]1CCN(Cc2cccnc2)[C@H]1Cc1cccnc1`, the INHIBITION was 3.22%. With `Cc1[nH]c(=O)[nH]c(=O)c1CN1CCCC(CCc2c(F)cccc2F)C1` (configuration not stated) the figure was -44.3%. To `Cc1cnn(CCC(=O)N2CCN(C(=O)C(C)C)[C@@H]3CS(=O)(=O)C[C@@H]32)c1` belongs -87.4%; to `O=C(COc1ccc2c(c1)CCC2)NS(=O)(=O)c1cncc(Br)c1`, -108%. To `Cc1noc(-c2ccnc(Oc3ccc(CN4CCCC4)cc3C)c2)n1` belongs 53.3%; to `Cc1ccc(OCc2nnc(SCC3CCCN(C)C3)o2)cc1` (configuration not stated), 29.8%; to `O=C(NCc1ccco1)[C@H]1CC[C@@H]2[C@@H](CCN2Cc2nccs2)O1`, -11.2%. Take `CN1CCCCC12CCN(C(=O)c1cccn1C)CC2`: the INHIBITION was -27%. With `CN(C)S(=O)(=O)N1C[C@H]2CC[C@@H](C1)N(CCC(=O)NCc1ccco1)C2` the figure was -109%; with `CN1C(=O)c2cccc(NC(=O)c3cccc(S(C)(=O)=O)c3)c2C1=O`, -15.8%; with `COC[C@@]12CCO[C@@H]1CCN(Cc1ccccc1OC)C2`, 29.7%. With `c1ccc(CN2Cc3nccn3CC(Cn3cccn3)C2)nc1` (configuration not stated) the figure was -16.2%.

On to `CC(C)CS(=O)(=O)Nc1ccc2c(c1)OCC(C)(C)C(=O)N2C`, for which the INHIBITION is -28.6%. With `COc1ccccc1C(=O)N1Cc2cc(C)ccc2OCC1CN(C)C` (configuration not stated) the figure was 60.8%; with `O=C(CCc1ccsc1)N1CCCC(n2cncn2)C1` (configuration not stated), -152%; with `COCCC(=O)NC1CCN(CC2(c3cccc(F)c3)CCCC2)CC1`, 69.1%.

Consider `CCSc1cncc(N2CCC(NC(=O)C3CCCCC3)CC2)n1`, for which the INHIBITION was -11.6%. Regarding `Cc1cc(F)ccc1-c1ccccc1CC1CNCCNC1=O` (configuration not stated), the INHIBITION came to 49.3%. To `Cn1cc(C2CCCN2Cc2csc(-c3ccsc3)n2)cn1` (configuration not stated) belongs -32.1%; to `Cn1cc(C[C@H]2[C@H](O)CCN2Cc2ccc(F)cc2)cn1`, 6.42%.
